Assay outcomes deposited in PubChem by National Center for Advancing Translational Sciences (NCATS).
HCMV antiviral = blocks human cytomegalovirus replication. AID 1259415. 4.5% of 410,000 active. HFF cells, HCMV-luciferase reporter, 72 h; active compounds read low. activity change, negative = inhibition, % at 57.5 µM; in the data active = activity change below about -60%; inconclusive = no clear call, values can overlap the other calls; inactive = above about -39%; also: % is scaled to controls: 0 for no effect and ±100 for the full control effect
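Human foreskin fibroblasts infected with luciferase-reporter HCMV at MOI 1 PFU/cell, compounds at two doses. Luciferase measured 72 h post infection; normalized to buffer-only basal and Salinomycin (10uM) controls.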
HCV inhibitor = blocks hepatitis C virus | Potency, µM (doses to about 41.8 µM), inactives show at the highest dose activity change, negative = inhibition, usual class: inhibitors | 3.4% of 340,000 active | AID 651820 | Huh7.5.1 HCVcc-Cre infection, luciferase reporter, 44 h; also: potency is read from the fitted curve at half-maximal effect; % is scaled to controls: 0 for no effect and ±100 for the full control effect
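1,000 cells/well; 4 h culture; + compound; + HCVcc-Cre (~0.5 moi); 44 h; luciferase substrate, RT 15 min; read 15 sec.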
Pf growth 96h = P. falciparum growth inhibition at 96 hour, primary screen for plastid delayed-death inhibitors; P. falciparum luciferase reporter growth, 96 h; Potency, µM (titrated, usually from 28.7 µM), for inactives: top-dose activity change, negative = inhibition, most hits filed as inhibitors; 6.9% of 320,000 active; also: potency is read from the fitted curve at half-maximal effect; % is scaled to controls: 0 for no effect and ±100 for the full control effect
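Two parasite generations (96 h, 37 C, 5% CO2) of compound exposure in infected erythrocytes (0.05% parasitemia, 2% hematocrit). Luciferase-reporter P. falciparum; decreased luminescence indicates inhibited growth, aimed at apicoplast-acting delayed death.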
Sm TGR block = blocks Schistosoma mansoni thioredoxin glutathione reductase | Q962Y6 | purified TGR, DTNB reduction, TNB absorbance 405 nm | Potency, µM (top dose mostly 114 µM), inactives show at the top dose activity change, negative = inhibition, hits mostly inhibitors | 3% of 360,000 active; also: potency is read from the fitted curve at half-maximal effect; % is scaled to controls: 0 for no effect and ±100 for the full control effect; nearly all actives have a fitted effect of over 60% in size
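Kinetic colorimetric format: TGR-catalysed, NADPH-driven DTNB reduction monitored via TNB absorbance. Enzyme dispensed at 20 nM; compound exposure 15 min at room temperature before reaction start.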
Pf growth 48h = P. falciparum growth inhibition at 48 hours (one generation); 5.9% of 310,000 active; AID 504832; Potency, µM (highest dose often 28.7 µM), without a hit: top-dose activity change, negative = inhibition, most hits filed as inhibitors; P. falciparum luciferase growth in erythrocytes, 48 h; also: potency is read from the fitted curve at half-maximal effect; % is scaled to controls: 0 for no effect and ±100 for the full control effect
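Luciferase-expressing P. falciparum in infected erythrocytes (2% hematocrit, 0.1% parasitemia final) in RPMI 1640/0.5% Albumax were exposed to compound for 48 hours at 37 C, 5% CO2; growth read as luminescence.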
SARS PLpro yeast = blocks SARS-CoV papain-like protease in a yeast assay. S. cerevisiae expressing SARS-CoV PLpro, growth rescue. Potency, µM (series often up to 32.9 µM), inactives show top-dose activity, positive = growth rescue, usual class: activators. 0.19% of 330,000 active. AID 485353; calls by dose curve; also: potency is read from the fitted curve at half-maximal effect; 0% is about no effect; nearly all actives have a fitted effect of over 55% in size
Active calls of the source: *; ? = inconclusive; . = not tested or not shown; [ ] = remark or other dose. This is a sample that favours compounds with a hit; in the whole collection about 15% have one here. Unless noted, calls follow the shape of the dose curve; as a rule, active = well fitted curve in the direction sought with a large enough effect; inconclusive = small, poorly fitted or top-dose-only effect, or another doubt; inactive = no such curve, though single readings can be large; an effect the other way counts as inactive or inconclusive.

SMILES	HCMV antiviral	HCV inhibitor	Pf growth 96h	Sm TGR block	Pf growth 48h	SARS PLpro yeast
CCCC(=O)OCCNc1cc(Sc2nccn2C)c2nonc2c1[N+](=O)[O-]	53	?	6%	0.4µM*	?	?
Cc1ccc(Cl)cc1N1CCN(C(=O)c2ccc(CS(=O)(=O)c3ccc(Br)cc3)o2)CC1	-68*	.	.	2%	.	.
CCOc1ccc(NC(=O)CC2C(=O)N(c3ccccc3)C(=O)N2Cc2ccco2)cc1 (stereo unspecified)	-22	-27%	-65%	45µM*	8%	-1%
CC1(C(=O)Nc2cccc(Oc3ccccc3)c2)Cc2c(-c3ccc4c(c3)OCO4)ccnc2O1 (stereo unspecified)	-67*	.	.	.	.	.
COc1cccc(CNC(=O)Cn2c(=O)ccc3cc(S(=O)(=O)N4CCC(C)CC4)ccc32)c1	9	.	.	4%	.	.
Cc1ccc(-n2nc3c(=O)n(C(C)C(=O)NCCC4=CCCCC4)nc(C)c3c2C)cc1 (stereo unspecified)	-61*	10µM*	9.3µM*	-4%	?	2%
Cc1c(Cl)cccc1Nc1nc(N)nc(CSCCO)n1	19	17%	.	4%	15%	6%
CN[C@H]1C[C@H]2c3cc(N4CCN(C)CC4)ccc3CCN2C(=O)[C@H]1[C@H](C)O	6	.	.	.	.	.
CC1Cc2ccccc2N1C(=O)CSc1nc2c(c(=O)n(C)c(=O)n2C)n1Cc1ccccc1 (stereo unspecified)	-97*	3.5µM*	-22%	10%	5.9µM*	13%
O=[N+]([O-])c1cccc(C2(O)COc3ccccc3O2)c1 (stereo unspecified)	15	-23%	64%	-22%	25%	0%
Nc1nc(NCCCN2CCOCC2)nc(Nc2cccc(F)c2)c1[N+](=O)[O-]	12	-21%	?	22%	-14%	0%
CCN=C1NN=C(c2cc(C)n(CCc3ccccc3)c2C)CS1	56	-29%	?	?	?	-7%
Cc1nn(C)c(C)c1CN(C(=O)C1CCC(=O)N(C2CCCCCC2)C1)C(C)C (stereo unspecified)	-31	24%	12µM*	-20%	?	?
COc1ccc(OC)c(C(=O)N2CCC(n3nccc3NC(=O)CC(C)C)CC2)c1	0	12%	8%	-1%	-16%	3%
Cc1ccc(NC(=O)CSCC(=O)N2CCN(Cc3ccc4c(c3)OCO4)CC2)cc1	-10	.	?	-43%	-1%	18%
Cc1ccc2c(c1)N(CC(=O)N1CCCCCC1)C(=O)CO2	48	.	.	4%	6%	-3%
COCCn1nnnc1CN1CCSCC1	35	16%	-89%	10%	-2%	0%
COc1ccc(C(C(=O)NC(C)(C)C)N(CCc2ccccc2)C(=O)CCC(=O)Nc2cc(C)on2)cc1 (stereo unspecified)	1	-16%	2%	-8%	12µM*	1%
CC(=O)N1CCN(S(=O)(=O)c2cccc(C(=O)N(Cc3ccccc3)c3cccc(C)c3)c2)CC1	?	-6%	8.3µM*	6%	?	-2%
COc1ccc(N(C(C)=O)S(=O)(=O)c2cc(OC)ccc2OC)cc1	-6	-3%	8.3µM*	5%	-22%	3%
CCc1cc2c(=O)c(-c3ccc4c(c3)OCO4)coc2c(CN(C)C)c1O	-28	-18%	13µM*	-14%	9.3µM*	2%
O=C(CCl)N1c2ccccc2SCC1c1ccccc1 (stereo unspecified)	-98*	?	?	2.8µM*	?	-53%
O=C(COC(=O)c1cc([N+](=O)[O-])ccc1N1CCOCC1)Nc1c(Cl)cccc1Cl	-12	?	26%	-3%	2%	-7%
CC(C)CCC1(CCO)C(=O)N=C(N)NC1=O (stereo unspecified)	-16	24%	.	.	.	.
Cc1ccc(CNC(=O)c2sc3nc(-c4ccccc4)cn3c2C)cc1	?	.	.	5%	.	.
O=C(Nc1ccc(-c2nc3cc(NC(=O)c4ccc(F)cc4)ccc3o2)cc1)c1ccc(F)cc1	-5	.	.	8%	.	.
CCc1nn(C(C)C(=O)NCc2cccc(Cl)c2)c(=O)c2cc3occc3n12 (stereo unspecified)	0	8.9µM*	-21%	5%	3%	2%
CC(C)(C)C1=CC(O)(c2ccccc2)C=C(C(C)(C)C)C1=O	-60*	?	?	4%	10µM*	-10%
